Assay results: PubChem BioAssay (NCI)
Several values for one entry are separate records, joined by “and”; a condition that tells them apart may be missing. Identical values can stand only once. The panel holds about 79,000 compounds, 15% with a hit somewhere; the sample as a whole holds those more often. Unmarked numbers belong to inactive results. Activity calls are given as the source filed them. Cut-off read from the data, not from the text of the source: active = growth inhibition above about 70%; inactive = the rest.

Assay: NCI Yeast Anticancer Drug Screen. Data for the bub3 strain (AID 167)
Details: S. cerevisiae bub3 mutant strain, at 50.0 µM, stronger effect = higher value
Procedure, shortened: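 Yeast carrying a defined mutation is treated with each compound, and growth is compared with that of vehicle-exposed cells to give inhibition.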

| Structure (SMILES) | growth inhibition |
| --- | --- |
| NC(=O)c1ccc(NN=O)nc1 | -2.85% |
| CCOC(=O)C(=O)CC(=O)[C@H]1CC[C@H]2[C@@H]3CC[C@@H]4C[C@H](O)CC[C@]4(C)[C@H]3C(=O)C[C@]12C | -3.8% |
| CCCN1CCC2(CC1)COCc1ccccc12 | 15.1% |
| NCC(O)c1ccc2c(c1)OCO2 (stereo not given) | -1.4% |
| O=C(CF)NCCCl | 9.65% |
| Cc1ccc([As]=[As]c2ccc(C)cc2N)c(N)c1 (stereo not given) | 9.05% |
| CN(C)NP(c1ccccc1)c1ccccc1 | -18.2% |
| Oc1ccc(C(O)C2CCCCN2)cc1O (stereo not given) | -16.8% |
| CC(=O)OCC1OC(OC(C)=O)C(N(CCCl)CCCl)C(OC(C)=O)C1OC(C)=O (stereo not given) | -2.25% |
| [N-]=[N+]=Nc1cc(=O)oc2ccccc12 | 0.9% |
| COc1ccc2c(c1O)C13CCN(C)C(C2)C1CCC(O)C3 (stereo not given) | -1.7% |
| O=[N+]([O-])O.[Tl] | -19.4% |
| CCCCC(CC)C(O)P(=O)(OCC)OCC (stereo not given) | 23.7% |
| COc1cccc(/C=N/[N-]C(=O)c2ccncc2)c1[O-].[Ni+2].[OH3+] | -12.2% |
| NC(N)=NOCC[C@@H](N)C(=O)O | 1.4% |
| O=Cc1ccccc1O | -6.05% |
| O=C(OCCOCCOC(=O)C(Cl)(Cl)Cl)C(Cl)(Cl)Cl | -46.6% |
| CCC1(c2c(F)c(F)c(N)c(F)c2F)CCC(=O)NC1=O (stereo not given) | -16.4% |
| COc1cc2ccnc(C3(OC(=O)c4ccccc4)CCN(CCc4ccccc4)CC3)c2cc1OC | 2.95% |
| CN1C(=O)C2(Cc3cn(C45CC67SSC(CO)(C(=O)N6C4Nc4ccccc45)N(C)C7=O)c4ccccc34)SSC1(CO)C(=O)N2C (stereo not given) | 90.8% (active) |

| Structure (SMILES) | growth inhibition |
| --- | --- |
| CC1C/C(=C\N=[N+]=[N-])C(=O)O1 (stereo not given) | 12.4% |
| S=c1sc(-c2ccc(Cl)cc2)c[se]1 | 1.7% |
| CN(C)C(=O)Sc1c(Cl)cc(S(=O)(=O)F)cc1[N+](=O)[O-] | 8.9% |
| NC1=NC(=O)C(c2ccccc2)(c2ccccc2)O1 | -19.3% |
| O=Cc1ccccc1O.[Pr] | 24.4% |
| O=P(Nc1ccc(Cl)cc1)(Oc1ccccc1)N(CCCl)CCCl (stereo not given) | -7.95% |
| CC12CCC(OC3OC(CO)C(OC4OC(CO)C(O)C(O)C4O)C(O)C3O)CC1CCC1C2CCC2(C)C(C3=CC(=O)OC3)CCC12O (stereo not given) | 13.6% |
| CC1=C[C@H]2[C@@]3(O)[C@H](C)C[C@]4(OC(=O)C(C)C)[C@H]([C@@H]3C=C(CO)C[C@]2(O)C1=O)C4(C)C | 20.8% |
| Oc1cccc2cccnc12.[Cr] | -16.9% |
| CC12CCC3C(CC=C4CC(=O)CCC43CCO)C1CCC2Oc1ccccc1 (stereo not given) | 23.7% |
| CC(=O)[CH-]C(C)=O.CC(=O)[CH-]C(C)=O.CC(=O)[CH-]C(C)=O.[Ga+3] | 31.1% |
| Cc1ccc(CI)cc1 | 20.1% |
| COc1ccc2c3c1O[C@]1(C)C34CCN(C)C(C2)C42C=C[C@@]1(OC)c1c(O)ccc(O)c12 | -10.6% |
| CO/N=C1\CC(C)N2C(=O)C(C(C)C)NC(=O)C(NC(=O)c3c4nc5c(C(=O)NC6C(=O)NC(C(C)C)C(=O)N7C(C)CC(O)C7C(=O)N(C)CC(=O)N(C)C(C(C)C)C(=O)OC6C)ccc(C)c5oc-4c(C)c(=O)c3N)C(CO)OC(=O)C(C)N(C)C(=O)CN(C)C(=O)C12 (stereo not given) | -3.9% |
| Cc1c(Cl)cccc1NC(=O)C(=O)C1C(=O)NC(=O)NC1=O | -17.8% |
| COc1ccc2c3c1OC1C(Oc4nnnn4-c4ccccc4)C=CC4C(C2)N(C)CCC341 (stereo not given) | -5.75% |
| CC(C)N(N=O)C(C)C | 0.95% |
| C[C@]12Cc3cnc(-c4ccccc4)nc3C[C@@H]1CC[C@@H]1[C@@H]2CC[C@@]2(C)[C@H]1CC[C@]2(C)O | 39.5% |
| c1cc2c(c(NC3=NCCO3)c1)CCCC2 | -5.35% and 39.4% |
| CCNC(Cc1ccccc1)c1ccco1 (stereo not given) | -10.2% |
